How the values were obtained:
Experiment in all cases: PBM binding z-score (relative to random genomic background probes); higher = stronger binding; sequences stand for … in GC…GCGATTGACAGCGTAGAATGAAGG
[1] = tested on: FXR:RXRa (NR concentration 270 nM, RXRa partner concentration 90 nM)
How it was run: (§1)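 For binding z-scores, the reference was random background probes on custom Agilent 4×180K protein-binding microarrays. These arrays were incubated 1 h with ligand-free nuclear receptor dimers in PBS pH 7.4, 2% milk, 0.02% Triton X-100, 1 mM DTT, 0.2 mg/mL BSA and 0.4 mg/ml salmon testes DNA. Fluorescence was scanned after antibody detection of each partner (one per run) and regression-normalized.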

[2] = tested on: LXRa:RXRa (NR concentration 270 nM, RXRa partner concentration 90 nM)
How it was run: as §1

[3] = tested on: LXRa homodimer (NR concentration 270 nM)
How it was run: as §1

[4] = tested on: LXRb:RXRa (NR concentration 270 nM, RXRa partner concentration 90 nM)
How it was run: as §1

[5] = tested on: LXRb homodimer (NR concentration 270 nM)
How it was run: as §1

[6] = tested on: PPARa:RXRa (NR concentration 270 nM, RXRa partner concentration 90 nM)
How it was run: as §1

[7] = tested on: PPARg:RXRa (NR concentration 180 nM, RXRa partner concentration 90 nM)
How it was run: as §1

[8] = tested on: PPARg:RXRa 270nM:90nM, anti-RXR (NR concentration 270 nM, RXRa partner concentration 90 nM)
How it was run: as §1

[9] = tested on: PPARg:RXRa 30nM:10nM, anti-RXR (NR concentration 30 nM, RXRa partner concentration 10 nM)
How it was run: as §1

[10] = tested on: PPARg:RXRa 90nM:30nM, anti-RXR (NR concentration 90 nM, RXRa partner concentration 30 nM)
How it was run: as §1

Row | Sequence | PBM binding z-score [1] | PBM binding z-score [2] | PBM binding z-score [3] | PBM binding z-score [4] | PBM binding z-score [5] | PBM binding z-score [6] | PBM binding z-score [7] | PBM binding z-score [8] | PBM binding z-score [9] | PBM binding z-score [10]
1 | TCGAGTAGGTTAGTCGGGGCAGTCAGCCAACATA | 0.0181 | -0.31 | -0.676 | 0.0169 | -0.869 | 0.556 | -0.388 | 0.946 | 0.987 | 0.955
2 | CGAGCTAGGTCATCCAGGACAGTGAATACATTGA | 4.29 | 2.49 | 0.492 | 1.96 | 0.0673 | 3.54 | 2.6 | 2.25 | 0.528 | 1.35
3 | CCTCGGATGACAGAAGGTCAGAGCTGTCCGCTTT | 1.3 | 1.79 | 0.493 | 1.37 | 0.0484 | 2.01 | 0.0217 | 0.56 | -0.64 | 0.0995
4 | TCTCGGAGGACACGAATGGTCAGAGCTCGACATC | 0.104 | 0.0169 | -0.468 | -0.483 | -0.915 | -0.144 | 0.236 | 0.78 | 2.1 | 1.28
5 | ATACCGAGGTGATCGTGAGGTCGTTGATACTAAC | 1.95 | 1.69 | 0.52 | 1.59 | -0.183 | 1.83 | 0.57 | 0.574 | -0.146 | 0.356
6 | GTTACAGGGTCAGCTAGAGGCCAGAGTATGGAAA | 4.39 | 3.18 | -0.168 | 2.39 | 0.166 | 4.41 | 3.35 | 3.64 | 0.837 | 2.63
7 | CCTACTGGGCCATCAGGTCATTGGTATCAACGTT | 1.47 | 1.25 | 1.08 | 1.78 | -0.424 | 2.91 | 2.98 | 3.68 | 1.17 | 2.79
8 | CAAACTAGGTCAAGGTCAAAGTCGGTTTGTGCCA | 6.65 | 5.95 | 4.23 | 4.67 | 1.63 | 6.12 | 9.81 | 8.12 | 7.05 | 8.27
9 | CCTTACGGATCACTGACAGGTTATAGCATTTGGA | 0.345 | 0.818 | 0.768 | 0.559 | 0.661 | 0.447 | 0.638 | 0.275 | 0.461 | 0.192

From the supplement of paper PMC6555819
